Cycloheximide cs: Cycloheximide Counterscreen for Small Molecule Inhibitors of Shiga Toxin | AID 2314, 2010 | actives 12% (n = 300,000) | max response, % | cell reporter, cycloheximide protein synthesis inhibition counterscreen; in the data active = max response mostly above about 13%, no sharp cut-off; inactive = mostly below about 14%; also: read at 38.3 µM for the half of the compounds with a filed dose
NS1 inh: qHTS Assay for Inhibitors of Influenza NS1 Protein Function; actives 0.4% (n = 270,000); Potency, µM (top dose mostly 46.1 µM); AID 2326, 2010; also: actives are rising curves; nearly all actives have a fitted effect of over 50% in size
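In this qHTS, NS1 from influenza A is expressed in budding yeast, where it slows growth. Cells are switched from glucose to 2% galactose medium (pH 6.0, -URA), treated with compound, and growth recovery is read at OD600.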
Shiga inhibitor: A qHTS for Small Molecule Inhibitors of Shiga Toxin | Vero cells, Shiga toxin protein synthesis inhibition reporter | inhibition, % at 38.7 µM | actives 9.2% (n = 290,000) | AID 2315, 2010; in the data active = inhibition mostly above about 28%, no sharp cut-off; inactive = mostly below about 43%
Pf growth 48h: Primary qHTS for delayed death inhibitors of the malarial parasite plastid, 48 hour incubation; Potency, µM (highest dose often 28.7 µM), hits mostly inhibitors; P. falciparum luciferase growth in erythrocytes, 48 h; actives 5.9% (n = 310,000); active = well fitted inhibition curve with a large enough effect; inconclusive = small, poorly fitted or top-dose-only effect, or another doubt; inactive = no such curve, though single readings can be large or run the other way
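A one-generation exposure of luciferase-tagged malaria parasites in RPMI 1640/Albumax erythrocyte culture, 37 C and 5% CO2. Inhibition is inferred from decreased luminescence after adding detection reagent.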
SARS PLP yeast: qHTS of Yeast-based Assay for SARS-CoV PLP; AID 485353, 2010; actives 0.19% (n = 330,000); Potency, µM (series often up to 32.9 µM), actives largely listed as activators; S. cerevisiae expressing SARS-CoV PLpro, growth rescue; also: nearly all actives have a fitted effect of over 55% in size
Pf growth 96h: Primary qHTS for delayed death inhibitors of the malarial parasite plastid, 96 hour incubation; actives 6.9% (n = 320,000); P. falciparum luciferase reporter growth, 96 h; Potency, µM (series often up to 28.7 µM), actives largely listed as inhibitors; active = well fitted inhibition curve with a large enough effect; inconclusive = small, poorly fitted or top-dose-only effect, or another doubt; inactive = no such curve, though single readings can be large or run the other way
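Two parasite generations (96 h, 37 C, 5% CO2) of compound exposure in infected erythrocytes (0.05% parasitemia, 2% hematocrit). Luciferase-reporter P. falciparum; decreased luminescence indicates inhibited growth, aimed at apicoplast-acting delayed death.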
Hits are given with their value; - = inactive; ? = inconclusive; . = no result shown; [ ] = remark or other dose. Shown are actives, neighbours in structure and some others; about 21% of the full set was active somewhere. Unless noted, calls follow the shape of the full dose curve.

SMILES	Cycloheximide cs	NS1 inh	Shiga inhibitor	Pf growth 48h	SARS PLP yeast	Pf growth 96h
COC1=Cc2c(ccc3ccc(=O)oc23)OC1(C)C	-	-	-	7.38µM	-	.
Cn1c(=O)[nH]c(=O)c2c1nc(N1CCCCC1)n2CC(O)COc1ccccc1 (stereo not drawn)	-	-	-	-	-	?
Cc1ccc(CC2SC(=Nc3ccccc3)N(c3ccccc3)C2=O)cc1 (stereo not drawn)	-	-	-	10µM	-	-
OCC1(CCOc2ccccc2)CCN(Cc2cccn2-c2ncccn2)CC1	-	-	-	?	-	-
CCOc1ccc(S(=O)(=O)N2CCN(C(=S)NC3CC3)CC2)cc1	-	.	-	4.15µM	-	?
C=CCn1c(C)cc(C(=O)CSc2nnc(NC(C)C)s2)c1C	-	-	-	?	-	4.65µM
Cc1ccc2cccc(OCC(=O)Nc3ccc(N4CCOCC4)cc3)c2n1	-	-	-	-	-	-
CCOc1ccc(S(=O)(=O)N2CCC(C(=O)N3CCc4ccccc4C3)CC2)cc1	-	-	-	?	-	2.9µM
CCC(CC)C(=O)Nc1cccc(/C(C)=N/NC(=O)c2ccccc2Cl)c1	16	-	-	.	-	?
O=C(c1ccco1)N1CCN(c2c([N+](=O)[O-])nn(-c3ccc(Cl)cc3)[n+]2[O-])CC1	-	.	-	-	?	-
O=C1/C(=C/c2ccccn2)SC(=S)N1Cc1ccccc1	-	-	-	-	-	-
CC1=CC(=C(C#N)C#N)C=C(C)N1CCC(C)C	-	.	-	-	-	?
O=C1COc2ccc(C(=O)CSc3nnc(NCc4ccccc4)s3)cc2N1	-	-	-	?	-	?
CN(C)S(=O)(=O)c1cccc(NC(=O)c2cc3ccccc3o2)c1	57	-	-	-	-	.
CN(CCOc1cccc(C(F)(F)F)c1)Cc1ccccc1	-	-	-	-	-	?
N#C[C@@H]1[C@@H]2C(=O)N(c3ccc4c(c3)OCCO4)C(=O)[C@@H]2C2c3ccccc3C=CN21 (stereo partly drawn)	-	-	30	?	-	-
O=C(N/N=C/c1ccc(N2CCOCC2)cc1)c1ccccn1	27	-	51	-	-	-
COc1ccc(-c2noc(CCC(=O)N3CCN(c4cccc(F)c4)CC3)n2)cc1	.	.	.	.	-	.
CC(CC(=O)Nc1cc(S(=O)(=O)N2CCOCC2)ccc1OCC(F)(F)F)c1ccccc1 (stereo not drawn)	.	.	.	?	-	?
CCc1nnc(NC(=O)CSc2nnc(-c3cccnc3)n2C)s1	-	.	-	-	-	-
CCOC(=O)C1CCN(C(=O)CC(C)S(=O)(=O)c2ccc3c(c2)NC(=O)CO3)CC1 (stereo not drawn)	-	-	-	-	-	?
O=C(Cc1ccccc1)NCC(=O)N1CCCCCC1	19	-	-	.	-	?
COc1ccccc1CNC(=O)c1cccc(-c2ccccc2OC)n1	-	.	-	.	.	.
O=c1c(Cl)c(N2CCN(c3ccc(F)cc3)CC2)cnn1C12CC3CC(CC(C3)C1)C2	-	-	-	4.65µM	-	4.15µM
Cc1nc2cc(-c3ccccc3)[nH]n2c(=O)c1C	34.1	-	63.0	-	-	-
SMILES	Cycloheximide cs	NS1 inh	Shiga inhibitor	Pf growth 48h	SARS PLP yeast	Pf growth 96h
Cc1sc2nc(CN3CCCCC3)nc(Nc3ccc4c(c3)OCCO4)c2c1C	-	-	-	9.3µM	-	?
C=CCn1c(SCC(=O)c2c(N)n(C)c(=O)n(C)c2=O)nnc1-c1ccoc1C	.	.	.	.	-	.
COc1ccccc1C(=O)NCC(=O)Nc1ccccc1	-	-	-	-	-	.
COc1ccc(-c2nc(N)n(C(=O)c3cccs3)n2)cc1	-	.	-	-	-	?
Cc1cc(=O)oc2c(C)c(OCC(=O)N(C)C)ccc12	-	-	-	-	-	?
CCOC(=O)c1nn(-c2ccc(Cl)cc2C)ccc1=O	-	-	-	-	-	-
CS(=O)(=O)NCCSc1nnnn1-c1ccccc1	-	-[9.22 µM]	-	-	-	-
Cc1ccc(C)c(NC(=O)CCc2nnc3ccc(N4CCCCC4)nn23)c1	-	-	-	-	-	?
COc1cc(C(=O)NC(C)CCc2ccccc2)cc(OC)c1OC (stereo not drawn)	-	-	.	?	-	?
C=CC[N+]1(CC#Cc2ccccc2)CCCC1	-	-	-	?	-	-
COc1ccc2[nH]c3c(c2c1)CCN1C(=O)N([C@@H](C)C(=O)NCCc2ccc(F)cc2)C(=O)[C@]31C	-	-	-	-	-	8.3µM
CCOC(=O)C1=C(CS(=O)(=O)c2ccccc2)NC(=O)NC1c1cc(OC)c(O)c(OC)c1 (stereo not drawn)	-	-	-	-	-	2.6µM
COc1ccc(N2CCN(C(c3cccc(OC)c3OC)c3nnnn3C3CCCC3)CC2)cc1 (stereo not drawn)	-	-	-	?	-	-
Nc1ncc2c(n1)CC(c1ccco1)CC2=O (stereo not drawn)	-	-	-	-	-	-
CNC(=O)CS(=O)CC(=O)Nc1cc(OC(C)C)c(Cl)cc1Cl (stereo not drawn)	-	-	-	-	-	-
COc1ccc(N(C)S(=O)(=O)c2cccc(C(=O)OCC(=O)N(C)c3ccccc3)c2)cc1	.	.	.	.	-	.
CC(C)(CNS(C)(=O)=O)SCc1ccc(Cl)cc1	-	.	-	-	-	-
Cc1cccc[n+]1CCCCCCCCCC[n+]1ccccc1C	-	-	-	?	-	-
Cc1ccc2nc(NC(=O)c3ccc4c(c3)OCO4)sc2c1	62	-	76	-	-	-
CCCCN(C/C=C/c1ccccc1OC)Cc1ccccc1	-	-	-	?	-	8.3µM
CCOc1ccc(Nc2nc3cc(S(=O)(=O)N(CC)CC)ccc3o2)cc1	-	-	-	10µM	-	.
O=C(Nc1cccc(C(F)(F)F)c1)C12CC3CC(CC(C3)C1)C2	-	-	-	13µM	-	-
Cc1ccc(-c2nc(-c3cccnc3)sc2CC(=O)Nc2ccc3nc(C)sc3c2)cc1	-	-	-	?	-	13.1µM
COc1ccc(NC(=O)CN2CCC(C)CC2)c([N+](=O)[O-])c1	21.9	-	-	-	-	-
Cn1c(=O)n(Cc2ccc(F)cc2)c(=O)c2c1nc1n2CCCN1Cc1ccccc1	-	-	-	2.1µM	-	1.3µM
CC(C)(C)C(=O)[C@H]1[C@H](c2ccccc2)[C@@]2(N=C(c3ccccc3)OC2=O)C2c3ccccc3C=NN21 (stereo partly drawn)	39.8	?	-	?	-	?
